Measurements: PubChem BioAssay (Tox21)
Inconclusive results are not listed. A call without a number means that no potency is given here. Where a structure was tested more than once in an assay, its records may differ in their call. The source made the active and inactive calls. Calls come from the whole dose curve.

Assay: qHTS assay to identify small molecule agonists of the progesterone receptor (PR) signaling pathway - cell viability counter screen (AID 1346799); note: nearly all actives have a fitted effect of over 45% in size
Conditions: PR-UAS-bla HEK293T viability, CellTiter-Glo luminescence, 16 h; series mostly up to 92.4 µM
Excerpt: National Center for Advancing Translational Sciences [NCATS]
NIH Chemical Genomics Center [NCGC]
U.S. Environmental Protection Agency [EPA]
National Institutes of Environmental Health Sciences [NIEHS]
National Toxicology Program [NTP]
U.S. Food and Drug Administration [FDA]
Progesterone receptor (PR), a nuclear hormone receptor, plays an important role in development, metabolic homeostasis and reproduction. It is activated by the steroid hormone progesterone. Endocrine disrupting chemicals (EDCs) and their interactions with steroid hormone receptors like PR causes disruption of normal endocrine function. To identify the compounds that stimulate PR signaling, a PR-UAS-bla GripTite cell line i.e. PR-UAS-bla HEK293T (Invitrogen, Carlsbad, CA, USA) containing a beta-lactamase reporter gene under the control of an UAS response element was used to screen Tox21 10K compound library. The cytotoxicity of the Tox21 compound library against the PR-bla cell line was tested in parallel by measuring the cell viability using CellTiter-Glo assay in the same wells.
Tox21 Assay Protocol Summary:
PR-UAS-bla HEK293T cells were dispensed at 3,000 cells/5 uL of assay medium containing 2% charcoal stripped FBS per well into black wall/clear-bottom 1536-well plates using a Multidrop Combi (ThermoFisher Scientific, Waltham, MA) dispenser. After the assay plates were incubated at a 37C and 5% CO2 for 6 hr, 23 nL of compounds dissolved in DMSO, positive controls or DMSO only was transferred to the assay plate by a Pintool station (Kalypsys, San Diego, CA). The plates were incubated at 37C and 5% CO2 for 16 hr. Then 1 uL of LiveBLAzer B/G FRET substrate was added using a Flying Reagent Dispenser (FRD, Aurora Discovery, San Diego, CA), the plates were incubated at room temperature for 2 hours, and fluorescence intensity was measured by an Envision plate reader (PerkinElmer, Shelton, CT). For cell viability readout that measures cytotoxicity, 4 uL/well of CellTiter-Glo reagent was added into the assay plates using a FRD. After 30 min incubation at room temperature, the luminescence intensity in the plates was measured using a ViewLux (PerkinElmer) plate reader.
Potency is the fitted concentration of half-maximal effect.

**Q.** Which Potency does the source give for `C=CC(=O)OCCN(CC)CC` here?
**A.** The Potency was “inactive”.

**Q.** Which Potency does the source give for `CCOCOCC` here?
**A.** Its Potency is “inactive”.

**Q.** For `CN1CCN(C2Cc3ccccc3Sc3ccc(Cl)cc32)CC1` (stereo not given), which Potency is on record?
**A.** Its Potency is 29.8 µM (active).

**Q.** For `CC1CNCC(C)O1` (stereo not given), which Potency is on record?
**A.** The Potency was “inactive”.

**Q.** With `O=C(O)CCn1c2c(c3ccccc31)C[C@H](NS(=O)(=O)c1ccc(F)cc1)CC2` as the molecule, how does the Potency read?
**A.** Its Potency is “inactive”.

**Q.** With `CCN(CC)c1cccc(C)c1` as the molecule, how does the Potency read?
**A.** Its Potency is “inactive”.

**Q.** For `Cc1cncc(C)c1`, which Potency is on record?
**A.** The Potency was “inactive”.

**Q.** Which Potency does the source give for `OCCC(O)CO` (stereo not given) here?
**A.** The Potency was “inactive”.

**Q.** For `CCCCCCCC(C)=O`, which Potency is on record?
**A.** The Potency was “inactive”.

**Q.** Which Potency does the source give for `CC(C)(C)c1cc(CCC(=O)NCCCCCCNC(=O)CCc2cc(C(C)(C)C)c(O)c(C(C)(C)C)c2)cc(C(C)(C)C)c1O` here?
**A.** The Potency was “inactive”.

**Q.** With `CC(C)N=C(N)/N=C(\N)Nc1ccc(Cl)cc1` as the molecule, how does the Potency read?
**A.** The Potency was “inactive”.

**Q.** Which Potency does the source give for `O=C1C=CC(=O)N1c1ccccc1` here?
**A.** Its Potency is 61.1 µM (active).

**Q.** Which Potency does the source give for `CN(C)CCCN1c2ccccc2CCc2ccccc21` here?
**A.** Its Potency is 21.7 µM (active) and inactive.

**Q.** For `O=C=NCc1cccc(CN=C=O)c1`, which activity change, negative = cytotoxicity is on record?
**A.** Its activity change, negative = cytotoxicity is -1.39% [at 19 µM] (inactive).

**Q.** For `CCCN(CCc1cccs1)[C@H]1CCc2c(O)cccc2C1`, which Potency is on record?
**A.** Its Potency is “inactive”.

**Q.** For `CCCCCCCCCCCCCCCC`, which Potency is on record?
**A.** The Potency was “inactive”.

**Q.** With `COC(=O)CC(C)CCC=C(C)C` (stereo not given) as the molecule, how does the Potency read?
**A.** Its Potency is “inactive”.

**Q.** For `COc1cccc(OC)c1O`, which Potency is on record?
**A.** The Potency was “inactive”.

**Q.** Which Potency does the source give for `CCCCCCOc1ccc(O)cc1` here?
**A.** Its Potency is “inactive”.

**Q.** For `C=CC(=O)OCC(O)COc1ccccc1` (stereo not given), which Potency is on record?
**A.** Its Potency is “inactive”.

**Q.** With `O=Cc1ccc(F)cc1` as the molecule, how does the Potency read?
**A.** Its Potency is “inactive”.

**Q.** With `CN(C)CCN1CCOCC1` as the molecule, how does the Potency read?
**A.** Its Potency is “inactive”.

**Q.** Which Potency does the source give for `CCCCCCCCCCCCOC(=O)c1cc(O)c(O)c(O)c1` here?
**A.** Its Potency is 60.9 µM (active).

**Q.** For `C(=C/c1ccccc1)/c1ccccc1`, which Potency is on record?
**A.** Its Potency is “inactive”.

**Q.** For `COC(=O)C1=C(C)NC(C)=C(C(=O)OCCCN2CCC(c3ccccc3)(c3ccccc3)CC2)C1c1cccc([N+](=O)[O-])c1` (stereo not given), which Potency is on record?
**A.** Its Potency is 13.3 µM (active).

**Q.** With `Clc1cc(Cl)c(-c2c(Cl)c(Cl)cc(Cl)c2Cl)cc1Cl` as the molecule, how does the Potency read?
**A.** Its Potency is “inactive”.

**Q.** Which Potency does the source give for `Clc1ccccc1CN1CCc2sccc2C1` here?
**A.** Its Potency is “inactive”.

**Q.** With `CCN=c1cc2oc3cc(NCC)c(C)cc3c(-c3ccccc3C(=O)OCC)c-2cc1C` as the molecule, how does the Potency read?
**A.** The Potency was 48.4 µM (active).

**Q.** For `Cc1cc(=O)[nH]c(=O)[nH]1`, which Potency is on record?
**A.** Its Potency is “inactive”.

**Q.** For `CCCC(O)C(O)CO` (stereo not given), which Potency is on record?
**A.** Its Potency is “inactive”.

**Q.** With `CCCCCCCC/C=C\CCCCCCCC(=O)N(C)CC(=O)O` as the molecule, how does the Potency read?
**A.** The Potency was 68.6 µM (active).

**Q.** Which Potency does the source give for `Cc1nc(Nc2ncc(C(=O)Nc3c(C)cccc3Cl)s2)cc(N2CCN(CCO)CC2)n1` here?
**A.** Its Potency is “inactive”.

**Q.** Which Potency does the source give for `CCCSS/C(CCO)=C(\C)N(C=O)Cc1cnc(C)nc1N` here?
**A.** The Potency was “inactive”.

**Q.** With `CCCCCCC(C)OC(=O)COc1nc(F)c(Cl)c(N)c1Cl` (stereo not given) as the molecule, how does the Potency read?
**A.** The Potency was “inactive”.

**Q.** With `CC(=O)O[C@@H]1C[C@@H]2CC[C@@]1(C)C2(C)C` as the molecule, how does the Potency read?
**A.** The Potency was “inactive”.

**Q.** For `COc1cccc(CCc2ccccc2OCC(CN(C)C)OC(=O)CCC(=O)O)c1` (stereo not given), which Potency is on record?
**A.** The Potency was 2.98 µM (active).

**Q.** For `CCCCCCCCC(C)=O`, which Potency is on record?
**A.** The Potency was “inactive”.

**Q.** For `ClC/C=C\CCl`, which Potency is on record?
**A.** The Potency was “inactive”.

**Q.** With `C[Si](C)(C)Cl` as the molecule, how does the Potency read?
**A.** The Potency was “inactive”.

**Q.** For `CCOC(/C=C(\C)CCC=C(C)C)OCC`, which Potency is on record?
**A.** Its Potency is “inactive”.
